Compound activity: PubChem BioAssay, National Center for Advancing Translational Sciences (NCATS)
hNpr1 antagonist: blocks ANP-stimulated signaling of human Npr1 receptor; AID 1347048; HEK293 hNpr1 GloSensor cGMP, ANP-stimulated luminescence; Potency, µM (titrated, usually from 46.3 µM), without a hit: top-dose activity change, negative = inhibition, usual class: inhibitors; P16066; 76,000 compounds, 1.6% hits; calls by dose curve; further: nearly all actives have a fitted effect of over 60% in size
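Compound pre-incubated 30 min at room temperature on GloSensor-loaded HEK293 cells stably carrying hNpr1 and the pGS-40F cGMP biosensor. Stimulation uses hNppA at 0.1 nM final; luminescence is taken at baseline and 20 min post-agonist.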
HEK293 tox: cytotoxic compounds in HEK 293 cells. HEK 293 viability, ATP luminescence (CellTiter-Glo), 48-72 h. Potency, µM (titrated, usually from 115 µM), for inactives: at the highest dose activity change, negative = cytotoxicity, actives largely listed as inhibitors. 94,000 compounds, 6.6% hits. AID 1345083; further: nearly all actives have a fitted effect of over 60% in size
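Cytotoxicity was scored by loss of ATP-coupled luminescence (CellTiter-Glo) in HEK 293 cells. Compound treatment ran 48 or 72 hr at 37 degree Celsius, 5% CO2, 95% humidity.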
NIH3T3 tox: NIH 3T3 cell cytotoxicity; NIH 3T3 viability, CellTiter-Glo ATP luminescence, 48-72 h; Potency, µM (doses to about 96.7 µM), without a hit: top-dose activity change, negative = cytotoxicity, most hits filed as inhibitors; 94,000 compounds, 4.3% hits; AID 1345082; further: nearly all actives have a fitted effect of over 55% in size
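ATP-dependent luminescence (CellTiter-Glo) served as the viability signal for NIH 3T3 cells treated with compound for 48 or 72 hr at 37 °C.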
Luciferase inh: inhibitors of firefly (Photinus pyralis) luciferase. 76,000 compounds, 2.5% hits. Potency, µM (titrated, usually from 115 µM), usual class: inhibitors. AID 1347043. purified P. pyralis luciferase, luminescence, biochemical. P08659; further: nearly all actives have a fitted effect of over 65% in size
Target sequence (P08659 whole entry, looked up): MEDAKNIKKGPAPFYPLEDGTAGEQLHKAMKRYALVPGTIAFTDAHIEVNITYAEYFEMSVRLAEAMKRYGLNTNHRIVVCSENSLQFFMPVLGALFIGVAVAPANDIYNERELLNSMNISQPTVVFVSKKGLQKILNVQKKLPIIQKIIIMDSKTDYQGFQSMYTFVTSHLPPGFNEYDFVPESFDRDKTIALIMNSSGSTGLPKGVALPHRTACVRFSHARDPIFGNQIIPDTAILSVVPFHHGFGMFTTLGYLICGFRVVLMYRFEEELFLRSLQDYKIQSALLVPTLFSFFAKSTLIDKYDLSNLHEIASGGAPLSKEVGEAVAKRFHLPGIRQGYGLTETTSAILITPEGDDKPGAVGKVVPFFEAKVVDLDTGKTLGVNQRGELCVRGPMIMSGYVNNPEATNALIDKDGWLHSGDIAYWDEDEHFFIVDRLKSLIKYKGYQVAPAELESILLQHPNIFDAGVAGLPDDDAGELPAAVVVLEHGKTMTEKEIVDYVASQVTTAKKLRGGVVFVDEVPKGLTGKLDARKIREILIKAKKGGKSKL
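Cell-free enzyme assay, 10nM P. pyralis luciferase, luciferin and ATP each at 10uM. Inhibition profiled over a 6-point titration, read as luminescence.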
Numbers without * were called inactive; i = inactive; ? = inconclusive; . = no result shown; [ ] = remark or other dose. Compounds with a hit are over-represented: about 11% of the library has one in this group of screens. Unless noted, the call rests on the fitted dose curve; in most records, active means well fitted curve in the direction sought with a large enough effect; inconclusive means small, poorly fitted or top-dose-only effect, or another doubt; inactive means no such curve, though single readings can be large; an effect the other way counts as inactive or inconclusive. On the % scale 0 is the no-effect control and ±100 the full control effect; potency means the concentration at half of the fitted maximal effect.

SMILES	hNpr1 antagonist	HEK293 tox	NIH3T3 tox	Luciferase inh
Cn1nc(C2CCCC2)cc1NC(=O)C1CCCC1	.	-6%[172 µM]	-16%[138 µM]	.
COc1ccccc1C(=O)N1CC(CNc2cccnc2)C2(C1)CN(c1ccccc1)C2 (centres undefined)	-6%[70.6 µM]	?	?	i
COc1cccc(-c2cccc(CN3CCCC3C(=O)NCc3cccc(F)c3)c2)c1 (centres undefined)	.	?	35µM*	.
COc1ncccc1-c1cnc2[nH]cc(CC(=O)Nc3ccccc3)c2c1	?	?	40µM*	i
O=C1Nc2ccc(-c3ccccc3)cc2C(=O)N2CC[C@H](NS(=O)(=O)c3cccs3)[C@@H]12	-14%	?	20µM*	i
O=C([C@@H]1CCCN1c1nccc(Nc2ccccc2Cl)n1)N1CCC(c2ccccc2)CC1	.	22µM*	35µM*	.
O=C1CCN(S(=O)(=O)c2ccccc2)CCCN(Cc2cccc3[nH]ccc23)CCN1	0%	?	-19%	i
COCCn1ccc2c(C3=CCOCC3)nc(-c3cccc(CO)c3)cc21	3%[70.6 µM]	?	13µM*	i
O=C(c1ccccc1)N1CCC2(CC1)C(=O)NCN2C(=O)Cc1ccc(O)cc1	.	-10%	-16%	.
Cc1ccc([S+](=O)([O-])N2CCc3nc(-c4ccccc4)nc(-c4ccc(Cl)cc4)c3C2)cc1	.	-8%	i	.
CCOC(=O)C1CCN(C(=O)c2ccc3nnc(C4CCCC4)n3c2)CC1	.	-10%	-31%	.
Cn1cccc1C(=O)N1CCC(n2cc(-c3nc(-c4ccccc4)no3)nn2)C1 (centres undefined)	18µM*	45µM*	?	?
O=C(NCCN1CCOCC1)c1ccc2oc(-c3ccnc(Cl)c3)nc2c1	.	-11%	-21%	.
CN(C)C[C@@H]1CN(C2CCOCC2)C[C@H]1NC(=O)c1cc2ccccc2[nH]1	-19%	32µM*	?	i
CNC(=O)C1CCCN1Cc1ccc(-c2cncnc2)cc1 (centres undefined)	.	-13%[172 µM]	-9%[138 µM]	.
Cc1noc(C)c1Cn1cc2c3c(cccc31)[C@H](CC(C)C)N[C@H](C(=O)NC1CCC1)C2	0%[70.6 µM]	40µM*	?	i
c1cc(-c2cc(-c3ccc4cn[nH]c4c3)cn3cncc23)ccn1	-2%[70.6 µM]	63µM*	18µM*	i
COc1ccccc1N1CCN(CC[C@H]2CN(C(=O)Nc3ccc(C(F)(F)F)cc3)CC[C@H]2CC(=O)O)CC1	3%	-3%	-3%	i
Cc1ccccc1C(=O)N1CCC(C(=O)N2CCC(c3nc4ncccc4[nH]3)CC2)CC1	.	i	-2%	.
CN1Cc2nc(-c3cnn(C)c3)ccc2OCC1=O	5%[70.6 µM]	-2%[230 µM]	?	i
N[C@H]1CO[C@H]2[C@@H]1OC[C@@H]2n1cc(-c2ccccn2)nn1	-4%[70.6 µM]	126µM*	?	i
CN1CCCN(C(=O)C2CCCC2)c2ccccc21	-5%	89µM*	?	i
COc1ccc(-c2nc(C)nc3c2CCN(C(=O)c2ccc4c(c2)OCO4)CC3)cc1	0%	?	-26%	i
O=C(Cc1cccc(Cl)c1)NC1CCN(Cc2cccc(-c3cccs3)c2)CC1	.	22µM*	11µM*	.
Cc1noc(C)c1-c1cc2cc(CO)oc2c(Nc2cccnc2)n1	-1%[70.6 µM]	?	?	i
SMILES	hNpr1 antagonist	HEK293 tox	NIH3T3 tox	Luciferase inh
O=C(NCC1CN(Cc2cccnc2)CC12CN(c1ccccc1)C2)Nc1ccccc1 (centres undefined)	2%[70.6 µM]	?	-15%[138 µM]	i
CCOC(=O)C1CCN(C(=O)c2cn3cc(-c4ccc(C(F)(F)F)cc4)sc3n2)CC1	.	?	40µM*	.
O=C(c1ccc(F)cc1)N1CCn2c(nn(-c3ccc([N+](=O)[O-])cc3)c2=O)C1	0%	i	-15%	i
COc1ccccc1CNC(=O)c1cc(-c2ccccc2F)nc2c1cnn2C	.	?	25µM*	.
COc1ccc(-c2ccc3c(n2)CN(CCOc2ccccc2)C(=O)CO3)cc1	?	?	?	i
COc1ccc(-c2noc(-c3nc(-c4cccnc4)no3)n2)cc1	-1%	13%	4%	i
CN(Cc1cccc(N2CCN(S(=O)(=O)c3ccccc3C(F)(F)F)CC2)c1F)S(C)(=O)=O	.	35µM*	?	.
O=C1Nc2ccccc2OCC12CCN(Cc1ccccn1)CC2	0%[70.6 µM]	i	-7%[138 µM]	i
O=C(NCC1CN(CC2CC2)CC12CN(c1ccccc1)C2)c1ccccc1 (centres undefined)	-16%[70.6 µM]	?	89µM*	i
Cc1cnc(C2CCN(S(=O)(=O)c3ccc4c(c3)CCC4)C2)n1C(C)C (centres undefined)	-4%	?	-14%	i
O=[S+]1([O-])NCC2(CCN(Cc3ccc(OC(F)(F)F)cc3)C2)Nc2ccccc21 (centres undefined)	9%	79µM*	?	i
COc1cccc([S+](=O)([O-])N2CCCC(C(=O)N3CCC(N4CCOCC4=O)CC3)C2)c1 (centres undefined)	.	-5%	-15%	.
CSCCC(=O)N1CCCC(CCc2ccccc2F)C1 (centres undefined)	-4%	?	40µM*	i
CC(=O)N1CCC(c2nnc3n2C(C(=O)N2CCCCC2)CC3)CC1 (centres undefined)	.	-2%[172 µM]	2%[138 µM]	.
CCC(C)NC(=O)c1ccc(-c2nnc3ccc(NC(=O)C4CC4)cn23)cc1 (centres undefined)	0%	?	?	i
Cc1ccc(-c2cccc(CN3CCCC3C(=O)N3CCC(C#N)CC3)c2)cc1Cl (centres undefined)	.	40µM*	32µM*	.
Cc1cccc(NC(=O)N2CCc3c(C(=O)N(C)Cc4ccco4)cccc32)c1	-19%	?	?	?
Cc1ccc2c(n1)O[C@@H](COCc1ccccc1)CN(Cc1cccs1)C2=O	.	32µM*	25µM*	.
C[C@H](O)c1c(-c2ccc(Cl)cc2)noc1C(=O)NC1CC1	-8%[70.6 µM]	112µM*	?	i
CCN(CC)C(=O)CCc1c(C)nn(-c2ccccc2)c1Oc1ccc(F)cc1F	-23%	?	?	i
CC(=O)N1CCC(C(=O)N2CCC(c3nc4ncccc4[nH]3)CC2)C1 (centres undefined)	.	-4%	3%	.
COc1ccc(-c2ccc(-c3nc(CC(C)C)no3)cn2)c2cccnc12	?	25µM*	?	i
CCC(CC)C(=O)NC[C@@H]1C=C(C)[C@H](Cc2nc3ccc(OC)cc3[nH]2)C[C@H]1C(C)C	-22%[70.6 µM]	45µM*	?	i
CC(C)c1ccc(CN2CC(CNc3cccnc3)C3(C2)CN(c2ccccc2)C3)cc1 (centres undefined)	?	50µM*	35µM*	i
